From PubChem BioAssay (NCATS) come the findings set out here.

Molecules are shown by their SMILES. “And” between values parts separate entries of the source, which are not always exact repeats. Identical values can stand only once. Inconclusive results are not listed. The source holds several records for some structures; these can differ, active in one and inactive in another. The source made the active and inactive calls. Unless noted, the call rests on the fitted dose curve; in most records, active means well fitted curve in the direction sought with a large enough effect; inconclusive means small, poorly fitted or top-dose-only effect, or another doubt; inactive means no such curve, though single readings can be large; an effect the other way counts as inactive or inconclusive.

Assay [1] can be described thus: High-throughput drug toxicity screening in the BPDCN cell line Gen2.2 (AID 1224824; call rule not given here;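 further: cells exposed to compounds for 48 h before reading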). The settings on record: Gen2.2 BPDCN cells; at 45.8 µM (top of the series) unless noted. An outline of the steps:
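Gen2.2 cells, 500 per well in phenol red-free RPMI with 10% FBS, exposed to compounds 48 h at 37 C, 5% CO2; viability by CellTiter-Glo luminescence. Percent activity scaled to DMSO (100%) and 9.2 uM bortezomib final (0%).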

Assay [2] can be described thus: High-throughput drug toxicity screening in the BPDCN cell line Cal-1 (AID 1224825; call rule not given here). The settings on record: Cal-1 BPDCN cell viability, qHTS; at 45.8 µM (top of the series) unless noted. The essentials:
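500 Cal-1 cells/well, RPMI + glutamine + 10% FBS (phenol red-free); cpd added by pin tool; 48 h, 37C, 5% CO2; CTG 15 min RT, lumi read. Normalised: DMSO 100%, bortezomib 9.2 uM 0%.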
Background: qHTS replaces the single test concentration by a dilution series.

Assay [3] in a line: qHTS assay for measurement of the activity of small molecule inhibitors on Zika virus induced Caspase-3 activity in human iPSC derived neural progenitor cells (hNPCs) (AID 1224857). Further: nearly all actives have a fitted effect of over 65% in size. Further: potency means the concentration at half of the fitted maximal effect. An outline of the steps:
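After overnight (16–20 h) culture at 350 cells/well, hNPCs get compound, then ZIKV 2 FFU/cell one hour later. Six hours on, Caspase-Glo 3/7 is added and luminescence measured.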

Assay [4] is described as follows: qHTS assay for measurement of the activity of small molecule inhibitors on Zika virus induced Caspase-3 activity in human astrocytoma cells (AID 1224859). Further: potency means the concentration at half of the fitted maximal effect. The essentials:
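Inhibition of Zika-induced caspase-3/7 activity: SNB-19 cells, 1 h compound pretreatment, ZIKV 2 FFU/cell for 6 h at 37 C, Caspase-Glo luminescence read-out.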

Assay [5] is described as follows: qHTS Screen of the MIPE 4.0 Collection Against Ewings Sarcoma (RDES) (AID 1259252). Further: nearly all actives have a fitted effect of over 35% in size. Further: potency means the concentration at half of the fitted maximal effect. An outline of the steps:
(§1)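 CellTiter-Glo luminescence after 48 h compound exposure (titration) gave viability; percent activity used DMSO-treated cells as no inhibition and medium-only wells as full inhibition. Cells grown in RPMI/5% FBS, dosed 4 h post-seeding.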

The nature of assay [6]: qHTS Screen of the MIPE 4.0 Collection Against Ewings Sarcoma (TC71) (AID 1259253). Further: nearly all actives have a fitted effect of over 40% in size. Further: potency means the concentration at half of the fitted maximal effect. The essentials:
as §1

A short description of assay [7]: qHTS Screen of the MIPE 4.0 Collection Against Ewings Sarcoma (EW8) (AID 1259255). Further: nearly all actives have a fitted effect of over 35% in size. Further: potency means the concentration at half of the fitted maximal effect.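 On viability: 100% = DMSO-treated cells and 0% = medium-only wells without cells.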 The essentials:
as §1

Assay [8] in a line: qHTS Screen of the MIPE 4.0 Collection Against Ewings Sarcoma (TC32) (AID 1259256). Further: nearly all actives have a fitted effect of over 45% in size. Further: potency means the concentration at half of the fitted maximal effect. The essentials: as §1
The nature of assay [9]: qHTS assay to identify small molecule inhibitors of chordoma cells - UCH-1 (AID 1259355). Further: on the % scale 0 is the no-effect control and ±100 the full control effect; nearly all actives have a fitted effect of over 55% in size. The essentials:
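Seed 800 cells per well; incubate overnight at 37 C, 5% CO2. Add test compounds (15 concentrations), then the auranofin–topoisomerase-agent combination. Incubate 48hr, add CellTiter-Glo, wait 30min, read luminescence.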

Assay [10] can be described thus: qHTS assay to identify small molecule inhibitors of chordoma cells - UCH-2 (AID 1259356). Further: on the % scale 0 is the no-effect control and ±100 the full control effect.
Assay [11] is described as follows: P-glycoprotein substrates identified in KB-3-1 adenocarcinoma cell line, qHTS therapeutic library screen (AID 1346986). Further: nearly all actives have a fitted effect of over 60% in size. The settings on record: KB-3-1 parental cells viability, CellTiter-Glo, 72 h; at 44.5 µM (top of the series). An outline of the steps:
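Cells seeded 500/well in DMEM/10% FCS; compounds pinned in dose-response; 72 h incubation; CellTiter-Glo added, 5 min, luminescence. KB-8-5-11 run ±tariquidar to test reversal of P-gp resistance.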

Assay [12] is described as follows: P-glycoprotein substrates identified in KB-8-5-11 adenocarcinoma cell line, qHTS therapeutic library screen (AID 1346987). Further: nearly all actives have a fitted effect of over 65% in size. Further: potency means the concentration at half of the fitted maximal effect. An outline of the steps: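 Steps: plate 500 KB-8-5-11 cells/well in DMEM + 10% FCS (colchicine removed); pin compounds in dose-response; incubate 72 h, 37 degree C, 5% CO2; add CellTiter-Glo, 5 min; read luminescence.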

On to `CC1=NN(c2ccccc2)C(=O)C1`, for which the cell viability, % of control (lower = more cytotoxic) in assay [1] amounted to 112%. Moreover, the viability (% of control) in [2] stood at 99.8%. Further, the Potency entry in assay [3], in [4], in assay [5], in [6], in assay [7] and in assay [8] was “inactive” throughout. The Potency entry in [9], in assay [10] and in assay [12] was “inactive” throughout. In assay [11], the outcome was inactive.
`O=C(O)c1ccc(-n2nc(-c3ccccc3O)nc2-c2ccccc2O)cc1`: the cell viability, % of control (lower = more cytotoxic) in assay [1] came to 142%. Moreover, the viability (% of control) in assay [2] was 25.8%. In addition, the Potency result in assay [3] and in assay [4] was “inactive” in each case. Moreover, the figures for the Potency in assay [5], in assay [6] and in [7] were 20.9 µM (active), 14.8 µM (active) and 20.9 µM (active), respectively.
For `C[C@@H]1C[C@H]2[C@@H]3CCC4=CC(=O)C=C[C@]4(C)[C@@]3(Cl)[C@@H](O)C[C@]2(C)[C@@]1(OC(=O)c1ccco1)C(=O)CCl`, the cell viability, % of control (lower = more cytotoxic) in assay [1] was found to be 4.47%. In assay [2], the viability (% of control) amounted to 6.87%. Also, the Potency entry in assay [3], in [4], in assay [9], in assay [10] and in [12] was “inactive” each time. Besides, the Potency was 3.72 µM (active) in assay [5], 4.69 µM (active) in [6], 11.8 µM (active) in assay [7] and 11.8 µM (active) in [8].
As to `CC(C)OC(=O)C(C(=O)OC(C)C)=C1SC=CS1`, the cell viability, % of control (lower = more cytotoxic) in assay [1] worked out at 159%. Further, the viability (% of control) in assay [2] turned out to be 94.2%. Further, the Potency result in assay [3], in [4], in assay [5], in [6], in assay [7] and in [8] was “inactive” in each case. Moreover, the Potency result in assay [9] and in assay [12] was “inactive” throughout. In assay [11], the result was inactive.
As for `Cc1cc(NS(=O)(=O)c2ccc(N)cc2)no1`, the cell viability, % of control (lower = more cytotoxic) in assay [1] came to 56.5%. Also, the viability (% of control) in [2] stood at 82.3%. The Potency result in assay [3], in [4], in assay [5], in assay [6], in assay [7] and in assay [8] was “inactive” throughout. Moreover, the Potency entry in [9], in assay [10] and in assay [12] was “inactive” throughout. Further, in assay [11], the outcome was inactive.
As for `CO[C@@H]1[C@@H](OC(N)=O)[C@@H](O)[C@H](Oc2ccc3c(O)c(NC(=O)c4ccc(O)c(CC=C(C)C)c4)c(=O)oc3c2C)OC1(C)C`, the cell viability, % of control (lower = more cytotoxic) in [1] is 13.9%. Besides, the viability (% of control) in assay [2] was 44%. For the same compound, the Potency entry in assay [3], in assay [4], in assay [9] and in assay [12] was “inactive” in each case. The Potency in assay [5] was 5.9 µM (active); in assay [6] it was 4.69 µM (active); in [7], 2.09 µM (active); in assay [8], 5.9 µM (active).
Consider `O=C(O)c1cc(=O)[nH]c(=O)[nH]1`, for which the cell viability, % of control (lower = more cytotoxic) in [1] stood at 184%. Also, the viability (% of control) in [2] is 128%. In addition, the Potency entry in assay [3], in [4], in [5], in assay [6], in [7] and in [8] was “inactive” each time. The Potency entry in assay [9] and in assay [12] was “inactive” in each case.
Take `CC(=O)Oc1ccccc1C(=O)Nc1ncc([N+](=O)[O-])s1`: the cell viability, % of control (lower = more cytotoxic) in assay [1] was determined as 73% [at 92.2 µM]. Besides, in assay [2], the viability (% of control) stood at 38.5% [at 92.2 µM]. Further, the Potency in assay [3] was 1.91 µM (active); in assay [4], 1.71 µM (active) and inactive; in [5], 21.5 µM (active); in [6], 19.1 µM (active); in assay [7] it was 21.5 µM (active); in [8], 21.5 µM (active). The Potency result in assay [12] is “inactive and 13 µM (active)”. Moreover, in assay [10], the Potency result is “inactive”.
As to `CCn1cc(C(=O)O)c(=O)c2cc(F)c(N3CCN(C)CC3)cc21`, the cell viability, % of control (lower = more cytotoxic) in assay [1] came out at 85.7%. The viability (% of control) in assay [2] is 97.9%. For the same compound, the Potency entry in assay [3], in assay [4], in assay [5], in assay [6], in assay [7] and in assay [8] was “inactive” throughout. The Potency result in assay [9] and in assay [12] was “inactive” throughout.
As for `NCCCC(O)(P(=O)(O)O)P(=O)(O)O`, in assay [1], the cell viability, % of control (lower = more cytotoxic) was 169%. The viability (% of control) in [2] amounted to 97.8%. In addition, the Potency result in [3], in assay [4], in [5], in assay [6], in [7] and in assay [8] was “inactive” each time. Moreover, the Potency entry in [9] and in assay [12] was “inactive” in each case.
